# Only some compounds are listed: those with a hit (about 2.3% of all), similar ones and a draw of the others.
# LMP1 NFkB inh = Epstein-Barr LMP1 NF-kappaB reporter inhibition | LMP1-induced NF-kappaB luciferase reporter cells, luminescence | inhibition, % at 12.5 µM | actives 0.69% (n = 350,000); in the data active = inhibition above about 41%;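 also: 0% = neutral control wells and 100% = reference inhibitor control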
# Gli-Sufu antag = Gli-Sufu pathway antagonism. actives 0.74% (n = 340,000). Sufu-KO-LIGHT fibroblasts, Gli luciferase reporter luminescence. inhibition, % at 5 µM. AID 588413;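 active = inhibition above about 55%, limit read from the data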;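 also: 0% = DMSO-treated cells and 100% = wells with medium but no cells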
# MITF TRPM1 inh = reduces MITF-dependent TRPM1 promoter luciferase signal; SK-MEL-5 TRPM1 promoter luciferase, 24 h; inhibition, % at 12.5 µM; actives 0.83% (n = 330,000);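 active = mean inhibition across replicates of 60% or more, whatever share of single replicates reaches that level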
# Jurkat NFkB inh = inhibitors of the PMA/ionomycin-induced NF-kB reporter in Jurkat cells; actives 0.53% (n = 330,000); AID 435003; PMA/ionomycin-induced NF-kB luciferase reporter, luminescence; inhibition, % at 4 µM; in the data active = inhibition above about 50%
# 697 NFkB inh = inhibitors of the PMA/ionomycin-induced NF-kB reporter in 697 B cells. 697 B-cell NF-kB luciferase reporter, 16 h. inhibition, % at 4 µM. actives 0.33% (n = 330,000). AID 435022; in the data active = inhibition above about 35%
# Shn3 inh set2 = reduces Shn3 3'UTR luciferase signal in osteoblasts. actives 0.52% (n = 360,000). inhibition, % at 12.5 µM. Clone20 osteoblast Shn3 3'UTR firefly luciferase, 24 h. AID 588674;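 active = mean inhibition of at least 75% with every replicate also reaching 75%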;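 also: 0% = median of neutral control wells and 100% = pilot-screen positive control compound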
# Jurkat NFkB conf = inhibitors of the PMA/ionomycin-induced NF-kB reporter in Jurkat cells, retest. inhibition, % at 4 µM. actives 27% (n = 2,700). shares compounds with Jurkat NFkB inh. Jurkat NF-kB luciferase, 16 h;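 active = inhibition reaching about 45% at 4 µM in either replicate, limit read from the data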;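 also: plate controls were PMA/ionomycin stimulated DMSO wells for no effect and unstimulated DMSO wells for full effect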
# 697 NFkB conf = lowers PMA/ionomycin-induced NF-kB signal in 697 B cells; shares compounds with 697 NFkB inh; 697 B-cell NF-kB luciferase, 16 h; inhibition, % at 4 µM; actives 35% (n = 2,000); in the data active = inhibition mostly above about 28%, no sharp cut-off; inactive = mostly below about 22%
# Numbers without * were called inactive; i = inactive; ? = inconclusive; / = no result given.
SMILES,LMP1 NFkB inh,Gli-Sufu antag,MITF TRPM1 inh,Jurkat NFkB inh,697 NFkB inh,Shn3 inh set2,Jurkat NFkB conf,others
CCOC(=O)/C(C#N)=C/c1cc(C)n(-c2ccccc2)c1C,-25,-21,-63,-81,-289,-9,/,697 NFkB conf=-115
COc1ccc2nc(NC(=O)c3ccoc3C)sc2c1,-10,-78,-27,-191,-251,-33,-92,697 NFkB conf=-324
CCOC(CNC(=O)c1ccc2nc(N3CCC(C)CC3)sc2c1)OCC,-38,-142,18,6,-282,-24,/,697 NFkB conf=-178
COc1cccc2c1C(=O)c1c(O)c3c(c(O)c1C2=O)C[C@@](O)(C(=O)CO)C[C@@H]3O[C@H]1C[C@H](N)[C@H](O)[C@H](C)O1,84*,53,87*,90*,94*,92*,89*,697 NFkB conf=77*
N#CC1=C2SC=C(c3ccc(Br)cc3)N2CCCC1=O,-112,-66,-53,-210,-179,-33,-88,
Cc1ccccc1Cn1c(O)c(N=NC(=S)Nc2ccccc2F)c2ccccc21,44*,6,13,10,0,25,/,
CN(C)CCCNC(=O)C[C@H]1C[C@H](C(=O)N2CCOCC2)[C@@]2(CCC3CCCC3)c3[nH]c4cc(CCC(=O)N(C)C)ccc4c3CCN2C1=O,-1,1,-8,/,6,-36,/,
O=C(NCCc1ccccc1)c1ccc2c(c1)OCCCO2,85*,70*,92*,87*,63*,?,89*,697 NFkB conf=66*
c1ccc(-c2csc(Nc3ccc4c(c3)OCCO4)n2)cc1,-100,-59,-22,-223,i,-14,-82,697 NFkB conf=-218
Cc1c(C(=O)Nc2ccc(F)cc2)sc2ncn(CC(=O)N3CCCCC3)c(=O)c12,-7,1,15,10,6,7,/,
Cc1ccc2c(c1)COc1c3ccc(C(=O)O)cc3nn1-2,-5,/,70*,93*,76*,-9,68*,697 NFkB conf=4
Cc1ccc(-c2nc3ccc([N+](=O)[O-])cc3[nH]2)cc1,-32,-54,-14,-212,-304,-11,-116,697 NFkB conf=-433
CCN1CCN(C(=S)Nc2ccc3nc(N4CCN(CC)CC4)cc(C)c3c2)CC1,3,2,6,11,-12,-44,/,
CC(C)(C)C1C/C(=C/c2ccccn2)C(=O)/C(=C/c2ccccn2)C1 (stereo not drawn),86*,66*,102*,100*,105*,95*,-5,697 NFkB conf=-124
CC(C)C(=O)Nc1ccc2nn(-c3ccc(F)cc3)nc2c1,-11,-86,-59,-227,-415,17,-110,697 NFkB conf=-354
NS(=O)(=O)c1ccc(N=Nc2ccc(O)c3ncccc23)cc1,18,49,33,14,-388,78,/,697 NFkB conf=-255
COc1cc2nc(Nc3ccc(C)c(C)c3)nc(N)c2cc1OC,-10,9,35,21,-12,-24,/,
Cc1ccc(C(=O)Nc2ccc3c(c2)nc2n3CCSC2)cc1,10,-112,-24,-171,-111,-66,-71,
Cc1cc(C(=O)COC(=O)c2ccccc2NCCO)c(C)n1CC1CCCO1 (stereo not drawn),5,23,13,-23,-47,-23,/,
Nc1ccc2nc(-c3ccccc3)sc2c1,34,-112,36,-113,-344,13,/,697 NFkB conf=-179
O=C(c1cc2c(ccc3ccccc32)o1)N1CCCCC1,-11,-95,-28,-156,-200,-61,-120,
ClC1=C(Cl)C(Cl)=C(Cl)C1=C/C=C/c1ccccc1,70*,79*,92*,55*,-275,90*,-14,697 NFkB conf=-26
Cc1cnc(NC(=O)c2cc3c(s2)CCCC3)s1,24,1,8,-148,-328,27,/,697 NFkB conf=-359
O=C(Nc1ccc(S(=O)(=O)N2CCOCC2)cc1)C1CC1,-2,20,6,17,-2,0,/,
O=C(N/N=C\c1cccc(Cl)c1)c1n[nH]c2c1CCCC2,-30,-80,-93,-152,-192,-40,-63,
SMILES,LMP1 NFkB inh,Gli-Sufu antag,MITF TRPM1 inh,Jurkat NFkB inh,697 NFkB inh,Shn3 inh set2,Jurkat NFkB conf,others
O=C(/C=C/Nc1ccc(F)c(F)c1)c1cccs1,-69,-10,-7,-182,-240,-57,6,
CCC(C)(C)NC(=O)C(c1ccncc1)N(C(=O)c1sc(C)nc1C)c1ccc(F)cc1 (stereo not drawn),-3,13,-1,8,3,3,/,
Cc1ccc(C2=NN(S(C)(=O)=O)C(c3ccc4c(c3)OCO4)C2)cc1 (stereo not drawn),-70,-95,-36,-175,-259,-50,-111,697 NFkB conf=-276
N#Cc1ccccc1OCCN1C(=O)c2ccccc2C1=O,-9,-23,-61,12,-48,-45,/,
CCn1c(=O)c([N+](=O)[O-])c(NCCN(C)C)c2ccccc21,2,5,-4,18,21,-7,/,
COc1ccc(-c2ccc(F)cc2)cc1[C@H]1[C@H]2C=CC[C@@H](C)[C@@H]2C(=O)N1Cc1ccccc1,-2,35,-12,0,40*,22,/,697 NFkB conf=46*
CCOc1ccc(CCNC(=O)C2CCCN(S(=O)(=O)N3CCOCC3)C2)cc1OCC (stereo not drawn),-7,-1,8,15,6,-5,/,
N#Cc1c(NC(=O)CSc2ncn[nH]2)sc2c1CCCC2,27,22,73*,52*,62*,58,47,697 NFkB conf=47*
CC(C)(C)C(=O)/C(=C\c1ccc([N+](=O)[O-])cc1)n1cncn1,/,/,/,76*,44*,/,57*,697 NFkB conf=50*
CCOCCCNC(=O)c1ccc2c(c1)N=C(CC)c1cc(Br)ccc1S2,16,41,39,78*,-251,-16,55*,697 NFkB conf=14
O=C(Cc1coc2ccc3ccccc3c12)Nc1nnc(C2CC2)s1,14,-2,17,-36,i,16,/,697 NFkB conf=-414
Fc1ccccc1CSc1nnc(-c2ccccc2)o1,-27,-126,-113,-156,-150,-47,-65,
Cc1cc(C[n+]2cc(Cl)ccc2N)c2ncccc2c1,7,48,-6,23,-3,64,/,
COc1ccc(-c2cc(=O)c3cc(F)ccc3[nH]2)cc1,-1,-2,-44,-31,-33,-10,/,
CC(C)(C)c1ccc(/C=N/Nc2ccc(C(=O)O)cc2)cc1,32,-10,89*,59*,-277,50,33,697 NFkB conf=22
Cc1ccc(S(=O)(=O)N2CCOCC2)cc1C(=O)Nc1ccc2c(c1)CCC2,-5,-2,-3,-4,11,-3,/,
CC(C)NC(=O)NC(=O)COc1ccc(Br)cc1Br,-8,-99,-30,-205,-206,-54,-94,
COc1ccccc1C(CNC(=O)C1CC(=O)N(Cc2ccc(C)cc2)C1)N1CCCC1 (stereo not drawn),-5,13,11,11,-6,-12,/,
Cc1cccc(CN2CCc3c([nH]c4ccccc34)C2)c1,13,5,18,12,10,-2,/,
CCNC(=S)N1CCN(c2nc(-c3ccc(F)cc3)cs2)CC1,9,11,-16,17,20,-2,/,
CCC1C/C(=C\c2cccnc2)C(=O)/C(=C/c2cccnc2)C1 (stereo not drawn),93*,-3,97*,/,/,40,/,

# Screening results (PubChem BioAssay)
